Experimental data reported in PubChem BioAssay AID1159580 (chemical genetic matrix, 2015).
Hit rate of the full screen: of about 5,500 compounds, about 2,000 (36%) were called active. Inconclusive results (about 18%) are left out. Rule as the data show it: active = normalized growth mostly below about 0.91 (no sharp cut-off); inconclusive = no clear call, values can overlap the other calls; inactive = mostly above about 0.92. This is one part of the list.

Assay: chemical genetic growth profiling, strain panel (AID 1159580);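 also: tested at 20 µM; growth read once vehicle control cultures reached saturation at 30 °C; 1 = growth at the plate median or of vehicle wells; lower values mean less growth of the strain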
Details: growth OD

Measured: normalized growth

O=c1oc2cc(O)ccc2s1
inactive: S. cerevisiae deletion strains, locus YJR043C, strain POL32, active compounds read low 0.962 | S. cerevisiae deletion strains, locus YJR075W, strain HOC1, active compounds read low 0.958 | S. cerevisiae deletion strains, locus YKL009W, strain mrt4, active compounds read low 0.952 | S. cerevisiae deletion strains, locus YKL068W, active compounds read low 0.995 | S. cerevisiae deletion strains, locus YKL085W, strain MDH1 (second series), active compounds read low 0.975 | S. cerevisiae deletion strains, locus YKL085W, strain MDH1, active compounds read low 0.975 | S. cerevisiae deletion strains, locus YKL160W, strain elf1, active compounds read low 0.99 | S. cerevisiae deletion strains, locus YKL190W, strain CNB1, active compounds read low 1 | S. cerevisiae deletion strains, locus YKR026C, strain gcn3, active compounds read low 1.01 | S. cerevisiae deletion strains, locus YKR091W, strain srl3, active compounds read low 1.01 | S. cerevisiae deletion strains, locus YLL001W, strain dnm1, active compounds read low 0.974 | S. cerevisiae deletion strains, locus YLL026W, active compounds read low 0.99 | S. cerevisiae deletion strains, locus YLL041C, strain sdh2, active compounds read low 1.02 | S. cerevisiae deletion strains, locus YLR027C, strain aat2, active compounds read low 0.983 | S. cerevisiae deletion strains, locus YLR039C, strain RIC1, active compounds read low 0.909 | S. cerevisiae deletion strains, locus YLR058C, strain SHM2, active compounds read low 0.983 | S. cerevisiae deletion strains, locus YLR102C, strain apc9, active compounds read low 0.963 | S. cerevisiae deletion strains, locus YLR221C, strain rsa3, active compounds read low 0.971 | S. cerevisiae deletion strains, locus YLR258W, strain gsy2, active compounds read low 1 | S. cerevisiae deletion strains, locus YLR262C, strain YPT6 (second series), active compounds read low 0.965 | S. cerevisiae deletion strains, locus YLR262C, strain YPT6, active compounds read low 0.981 | S. cerevisiae deletion strains, locus YLR268W, strain sec22, active compounds read low 0.903 | S. cerevisiae deletion strains, locus YLR320W, strain mms22, active compounds read low 0.962 | S. cerevisiae deletion strains, locus YLR330W, strain CHS5, active compounds read low 0.982 | S. cerevisiae deletion strains, locus YLR342W, strain FKS1 (second series), active compounds read low 0.956 | S. cerevisiae deletion strains, locus YLR342W, strain FKS1, active compounds read low 1 | S. cerevisiae deletion strains, locus YLR357W, strain rsc2, active compounds read low 0.995 | S. cerevisiae deletion strains, locus YLR370C, strain arc18, active compounds read low 0.999 | S. cerevisiae deletion strains, locus YLR371W, strain rom2, active compounds read low 0.965 | S. cerevisiae deletion strains, locus YLR384C, strain iki3, active compounds read low 1.02 | S. cerevisiae deletion strains, locus YLR418C, strain cdc73, active compounds read low 0.929 | S. cerevisiae deletion strains, locus YML016C, strain PPZ1, active compounds read low 0.98 | S. cerevisiae deletion strains, locus YML120C, strain ndi1, active compounds read low 0.994 | S. cerevisiae deletion strains, locus YML124C, strain tub3, active compounds read low 0.962 | S. cerevisiae deletion strains, locus YMR058W, strain fet3, active compounds read low 0.967 | S. cerevisiae deletion strains, locus YMR078C, strain ctf18, active compounds read low 0.95 | S. cerevisiae deletion strains, locus YMR129W, active compounds read low 1 | S. cerevisiae deletion strains, locus YMR205C, strain PFK2, active compounds read low 0.969 | S. cerevisiae deletion strains, locus YMR223W, strain ubp8, active compounds read low 0.96 | S. cerevisiae deletion strains, locus YMR231W, strain pep5, active compounds read low 1.03 | S. cerevisiae deletion strains, locus YMR263W, strain SAP30, active compounds read low 0.956 | S. cerevisiae deletion strains, locus YMR307W, strain GAS1, active compounds read low 0.946 | S. cerevisiae deletion strains, locus YNL067W, strain RPL9B, active compounds read low 0.926 | S. cerevisiae deletion strains, locus YNL071W, strain lat1, active compounds read low 1.01 | S. cerevisiae deletion strains, locus YNL128W, strain TEP1, active compounds read low 0.962 | S. cerevisiae deletion strains, locus YNL153C, strain GIM3, active compounds read low 0.948 | S. cerevisiae deletion strains, locus YNL209W, strain ssb2, active compounds read low 1 | S. cerevisiae deletion strains, locus YNL233W, strain BNI4, active compounds read low 0.955 | S. cerevisiae deletion strains, locus YNL248C, strain rpa49, active compounds read low 1.04 | S. cerevisiae deletion strains, locus YNL250W, strain rad50, active compounds read low 0.941 | S. cerevisiae deletion strains, locus YNL271C, strain bni1, active compounds read low 0.939 | S. cerevisiae deletion strains, locus YNL298W, strain CLA4, active compounds read low 0.917 | S. cerevisiae deletion strains, locus YNL307C, strain MCK1, active compounds read low 0.959 | S. cerevisiae deletion strains, locus YNL322C, strain KRE1 (second series), active compounds read low 1.01 | S. cerevisiae deletion strains, locus YNL322C, strain KRE1, active compounds read low 0.99 | S. cerevisiae deletion strains, locus YNR049C, strain mso1, active compounds read low 0.999 | S. cerevisiae deletion strains, locus YNR052C, strain pop2, active compounds read low 0.966 | S. cerevisiae deletion strains, locus YOL006C, strain TOP1, active compounds read low 0.908 | S. cerevisiae deletion strains, locus YOL012C, strain htz1 1.09 | S. cerevisiae deletion strains, locus YOL147C, strain pex11, active compounds read low 0.964 | S. cerevisiae deletion strains, locus YOR001W, strain rrp6, active compounds read low 0.994 | S. cerevisiae deletion strains, locus YOR061W, strain CKA2, active compounds read low 0.984 | S. cerevisiae deletion strains, locus YOR069W, strain VPS5, active compounds read low 0.984 | S. cerevisiae deletion strains, locus YOR070C, strain gyp1, active compounds read low 1.01 | S. cerevisiae deletion strains, locus YOR080W, strain dia2, active compounds read low 1.02 | S. cerevisiae deletion strains, locus YOR083W, strain WHI5, active compounds read low 0.931 | S. cerevisiae deletion strains, locus YOR106W, strain vam3, active compounds read low 0.972 | S. cerevisiae deletion strains, locus YOR136W, strain idh2, active compounds read low 0.972 | S. cerevisiae deletion strains, locus YOR144C, strain elg1, active compounds read low 0.966 | S. cerevisiae deletion strains, locus YOR184W, strain ser1, active compounds read low 0.91 | S. cerevisiae deletion strains, locus YOR265W, strain rbl2, active compounds read low 0.994 | S. cerevisiae deletion strains, locus YOR270C, strain vph1, active compounds read low 0.943 | S. cerevisiae deletion strains, locus YOR290C, strain snf2, active compounds read low 0.992 | S. cerevisiae deletion strains, locus YOR316C, strain cot1, active compounds read low 0.968 | S. cerevisiae deletion strains, locus YPL051W, strain arl3, active compounds read low 0.999 | S. cerevisiae deletion strains, locus YPL055C, strain LGE1, active compounds read low 1 | S. cerevisiae deletion strains, locus YPL078C, strain atp4, active compounds read low 0.987 | S. cerevisiae deletion strains, locus YPL106C, strain sse1, active compounds read low 1.02 | S. cerevisiae deletion strains, locus YPL240C, strain hsp82, active compounds read low 1.02 | S. cerevisiae deletion strains, locus YPL241C, strain CIN2, active compounds read low 0.989 | S. cerevisiae deletion strains, locus YPR119W, strain clb2, active compounds read low 0.967 | S. cerevisiae deletion strains, locus YPR141C, strain kar3, active compounds read low 0.933 | S. cerevisiae deletion strains, locus YPR163C, strain tif3, active compounds read low 0.965 | S. cerevisiae deletion strains, locus YPR167C, strain met16, active compounds read low 0.965 | S. cerevisiae strains, strain wild type, active compounds read low 0.978
active: S. cerevisiae deletion strains, locus YKR001C, strain vps1, active compounds read low 0.894 | S. cerevisiae deletion strains, locus YML032C, strain rad52, active compounds read low 0.858 | S. cerevisiae deletion strains, locus YMR125W, strain sto1, active compounds read low 1.12 [resistant] | S. cerevisiae deletion strains, strain wtn01, active compounds read low 0.876
